Laboratory results reported in the supplement of paper PMC3334620.
Over roughly 33,000 sequences, “E-score (-0.5 to 0.5)” has its median near -8e-05; the highest 2% begin near 0.23. Shown is part of a subset that was picked to be rich in the highest values.

biological target: T1, Nrg2 (UniProt P38082); experiment: PBM E-score (8-mer binding enrichment) (E-score (-0.5 to 0.5)); higher = stronger / more preferred TF binding; conditions: protein concentration: 100 nM; construct: GST-full length
T1 sequence: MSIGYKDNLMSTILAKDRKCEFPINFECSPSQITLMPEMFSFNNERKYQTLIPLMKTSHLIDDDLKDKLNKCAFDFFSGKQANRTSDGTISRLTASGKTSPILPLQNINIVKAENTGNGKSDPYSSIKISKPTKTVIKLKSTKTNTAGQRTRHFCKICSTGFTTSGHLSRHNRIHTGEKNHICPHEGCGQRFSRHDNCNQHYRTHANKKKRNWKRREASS
Method: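 Universal 'all 10-mer' protein binding microarrays (Agilent AMADID 015681) probed with GST-tagged S. cerevisiae TFs (full-length or DBD) made by in vitro transcription/translation (PURExpress), about 100-200 nM. Bound TF was detected with fluorescent anti-GST. Each ungapped 8-mer (which stands for itself and its reverse complement) is scored by the PBM enrichment score (E-score), a modified Wilcoxon-Mann-Whitney statistic from -0.5 to +0.5, computed with the Universal PBM Analysis Suite. Scale: above 0.35 generally sequence-specific binding.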

Row | Sequence | PBM E-score
1 | ACCGCATC | 0.159
2 | AGTTGATC | 0.137
3 | CCTTATCC | -0.23
4 | GTCAAAAC | 0.0485
5 | CCTTTAAG | -0.0435
6 | AACAAGTT | -0.0278
7 | GGGGCCCC | 0.267
8 | CTATCTCC | 0.0511
9 | AGACAGTA | 0.0173
10 | AAGGAAAC | -0.128
11 | AAAACGCC | 0.0808
12 | AGGGACCC | 0.337
13 | ATTAGTGA | 0.114
14 | AAGGGCCA | -0.0108
15 | ACGACGTA | -0.166
16 | ACAACCAC | -0.0501
17 | CCCCTTGA | 0.2
18 | CGATATAA | 0.244
19 | ATAACATA | 0.123
20 | GAGAAAGC | 0.0912
21 | AATTCGCG | 0.202
22 | CGCCCTGA | 0.167

Row | Sequence | PBM E-score
23 | ACCATCTC | 0.0848
24 | AAAAACTT | -0.148
25 | ATATCAAT | 0.212
26 | CAACACTA | 0.147
27 | GCTGCACC | -0.0621
28 | GACAATAA | 0.218
29 | CACAGGCA | 0.0159
30 | CACCCTGG | 0.0652
31 | CGAGTTAC | 0.215
32 | AGTGGTCA | -0.145
33 | ATATTAAT | 0.286
34 | GTGTATTA | 0.233
35 | CCCTGTAC | 0.208
36 | CAGCAACG | 0.251
37 | AAATAGAG | -0.0562
38 | CGTCACAC | -0.0186
39 | AGCGCGTC | -0.0322
40 | AACTTTGT | 0.251
41 | CATGAACC | 0.233
42 | CTTTAGTA | -0.00347
43 | CCTCTTTC | -0.184
44 | CCGAATTA | -0.00177

Row | Sequence | PBM E-score
45 | CTATTATA | 0.0933
46 | CAAACGCG | 0.0917
47 | CAGGGATA | 0.286
48 | AAGAAGGC | -0.197
49 | GGTCAGGA | 0.244
50 | CATTCGTA | -0.0996
51 | TCGTTGAA | -0.0977
52 | CTATGGCA | -0.0101
53 | CATTGAGC | -0.0461
54 | CCTAACTC | -0.0633
55 | ATGCGCAC | 0.142
56 | AGGGTTCA | 0.281
57 | CGACCAAA | 0.222
58 | AAGGTCCG | -0.0532
59 | TATAGACA | 0.0604
60 | GCCCCAGC | 0.0519
61 | AAAACTAT | 0.0045
62 | AAAGATAC | 0.232
63 | GATCCAAC | -0.0228
64 | GCTATTCC | -0.0857
65 | GAGTATCA | 0.00367
66 | GGATATTA | 0.147

Row | Sequence | PBM E-score
67 | ATTATCGC | 0.254
68 | ACAACCAT | 0.24
69 | CCCATGGA | -0.00741
70 | CACGATAC | -0.129
71 | AACAAACA | 0.22
72 | CCTCCTCC | -0.283
73 | CGAGCCCC | -0.154
74 | GGACGTCA | 0.00109
75 | AGTAGTTC | 0.207
76 | AGTGAGGC | -0.0681
77 | GCTCAAGC | -0.0931
78 | ATACAATA | 0.239
79 | ATTATGAC | -0.0447
80 | AATCGATC | 0.0541
81 | CCGGCGAA | 0.0927
82 | AAGCTATC | 0.153
83 | AAGGTAGG | 0.00624
84 | AAGGGTTC | 0.248
85 | GGCCGCCA | 0.0869
86 | CAGACGAC | -0.0246
